Data on one compound can be found in PubChem BioAssay AID652251 (National Center for Advancing Translational Sciences (NCATS), 2013).

Active and inactive are the calls of the source.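 The calls were made as follows: active = lowers cyclin D1 in cells by half at 5 µM or less; inconclusive = half-effect dose above 5 µM but under 10 µM; inactive = half-effect dose of 10 µM or more.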

This assay can be described thus: qHTS for Inhibitors of Ubiquitin-specific Protease USP2a Using CHOP2 as the Reporter: Cyclin D1 Western Blot. The note with it: HCT116 cyclin D1 western blot. From the text:
Homeostasis of cellular proteins is maintained through a combination of synthesis and degradation. The pathway that accounts for the majority of protein degradation is the ubiquitin-proteasomal pathway. Ubiquitin (Ub) is highly conserved in all cells and the generation of a multi-Ub chain typically targets proteins for degradation by the proteasome. However, ubiquitination is highly reversible and dynamic. Deubiquitination, the reverse process, is catalyzed through the action of enzymes referred to as isopeptidases or deubiquitinating enzymes (DUBs). This group of enzymes is collectively responsible for maintaining adequate pools of free ubiquitin and regulating the ubiquitination status of cellular proteins. The class of DUBs referred to as the ubiquitin-specific proteases (USP) family functions endoproteolytically to cleave Ub chains from a wide range of protein substrates. USP2a deubiquitinates fatty acid synthase (FASN) which has recently been identified as an emerging oncology target. […] To further visualize and quantitate the effect of compounds on cell proliferation, a colony forming or clonogenic assay was performed in 6-well plates using HCT116 cells. […] The colonies were visualized on the Typhoon imager (GE) using Cy5 detection, and quantitated with the associated software. […]
. […] Protein levels were quantified using ImageJ.
(In general: Quantitative high-throughput screening tests each substance at several concentrations.)
Turning to `Cc1ccc(S(=O)(=O)Nc2cc(C(F)(F)F)ccc2C(=O)Nc2nc(-c3ccccc3)cs2)cc1`, the Potency is 970 nM (active).
